The record followed here is PubChem BioAssay (Tox21).

Inconclusive results are not listed. A call without a number means that no potency is given here. Some structures have more than one record in an assay (separate samples or runs), and their calls can disagree. Active and inactive are the calls of the source. Calls come from the whole dose curve; as a rule, active = well fitted activation curve with a large enough effect in the repeat runs; inconclusive = weak or mixed curves; inactive = no such curve, though single readings can be large or run the other way.
Potency is the fitted concentration of half-maximal effect.

The assay deals with Nuclear receptor subfamily 1 group I member 2 (Homo sapiens) (UniProt O75469). The assay can be described thus: Human pregnane X receptor (PXR) small molecule agonists, qHTS assay (AID 1346982). Note: nearly all actives have a fitted effect of over 35% in size. Conditions: PXR-Luc HepG2, CYP3A4 luciferase reporter, 24 h; series mostly up to 92.4 µM. From the text: National Center for Advancing Translational Sciences [NCATS]
Nuclear receptor subfamily 1 group I member 2 (Homo sapiens), sequence (O75469 whole entry, looked up): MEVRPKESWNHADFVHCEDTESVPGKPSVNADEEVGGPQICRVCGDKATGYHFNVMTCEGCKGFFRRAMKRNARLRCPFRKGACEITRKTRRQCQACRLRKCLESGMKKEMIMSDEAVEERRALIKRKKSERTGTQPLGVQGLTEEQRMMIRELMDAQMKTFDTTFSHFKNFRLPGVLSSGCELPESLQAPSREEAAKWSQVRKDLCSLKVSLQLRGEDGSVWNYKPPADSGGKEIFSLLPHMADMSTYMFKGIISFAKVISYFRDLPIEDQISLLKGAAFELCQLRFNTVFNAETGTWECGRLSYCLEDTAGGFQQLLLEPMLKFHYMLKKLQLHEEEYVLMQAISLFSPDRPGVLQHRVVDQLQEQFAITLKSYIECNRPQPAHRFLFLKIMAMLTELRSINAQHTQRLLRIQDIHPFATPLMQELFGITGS
NIH Chemical Genomics Center [NCGC]
U.S. Environmental Protection Agency [EPA]
National Institutes of Environmental Health Sciences [NIEHS]
National Toxicology Program [NTP]
The human pregnane X receptor (hPXR) regulates the expression of several drug metabolizing enzymes and induction of these proteins is a major mechanism for developing drug resistance in cancer. One such key enzyme catalyzing the drug metabolism is cytochrome P450 3A4 (CYP3A4). Changes in CYP3A4 expression affect drug metabolism, thereby reducing the therapeutic efficacy and altering toxicological response to a drug and which finally causes adverse drug interaction. To screen Tox21 libraries for compounds that activate hPXR-mediated CYP3A4 gene expression, PXR-Luc HepG2 cells were used.
PXR-Luc HepG2 cells were dispensed at 2,000 per well in 5uL of assay medium containing 5% charcoal-stripped FBS into white solid bottom 1536-well plates (Corning Life Sciences, Corning, NY) using a Multidrop Combi (Thermo Scientific, Waltham, MA) dispenser. The assay plates were incubated at 37 C and 5% CO2 for 5hr, and then 23nL of compounds dissolved in DMSO and positive control were transferred using a Pintool station (Wako, San Diego, CA). The assay plates were incubated at 37C and 5% CO2 for 24hr. For luciferase read, 4uL of ONE-Glo reagent (Promega Corporation, Madison, WI) was added to each well of the assay plates using Flying Reagent Dispenser (FRD, Aurora Discovery, San Diego, CA) and incubated the assay plates at room temperature for 30min. The luminescence signal was quantified using a ViewLux plate reader (Perkin Elmer, Shelton, CT).
On to `O=c1cc(-c2ccccc2)oc2ccc3ccccc3c12`, for which the Potency was 2.43 µM (active).

As for `CCCCCCCC/C=C\CCCCCCCCO`, the Potency was 30.6 µM (active).

As for `CCOC(C)=O`, the Potency entry was “inactive”.

On to `CCCCOc1ccc(OCCCN2CCOCC2)cc1`, for which the Potency was 21.1 µM (active).

For the compound `c1ccc2c(c1)CCc1ccccc1N2`, the Potency is 61.4 µM (active) and inactive.

As to `CCn1cc(C(=O)O)c(=O)c2cc(F)c(N3CCNCC3)cc21`, the Potency entry was “inactive”.

In the case of `O=C(Cn1ccnc1[N+](=O)[O-])NCCO`, the Potency entry is “inactive”.

For the compound `CC(=O)NC1(c2cccc(F)c2)CCN(CC[C@@]2(c3ccc(Cl)c(Cl)c3)CN(c3ccccc3)C(=O)CO2)CC1`, the Potency is 19.4 µM (active).

As to `N#CCc1ccc(Cl)cc1Cl`, the Potency entry is “inactive”.

`O=C1NCCN1CCO`: the Potency result is “inactive”.

Take `COC(=O)CCS`: the Potency entry is “inactive”.

As to `CC(=O)[C@H]1[C@H](C#N)C[C@H]2[C@@H]3CC=C4C[C@@H](O)CC[C@]4(C)[C@H]3CC[C@@]21C`, the Potency is 33.1 µM (active).

For the compound `CCCCCCCCN`, the Potency is 27 µM (active).

Take `CC(C)(O)c1ccc(CNC(=O)c2cccnc2Oc2ccc3nonc3c2)cc1`: the Potency result was “inactive”.

With `O=C1c2ccccc2C(=O)C1c1nc2ccccc2c(Br)c1O`, the Potency was 61.1 µM (active).

Turning to `Cc1ccc(OC(=O)c2ccccc2O)cc1`, the Potency result is “inactive”.

`CCCCCCC(C)(C)C(=O)O`: the Potency is 48.6 µM (active).

In the case of `CC(C)=CCC/C(C)=C/CC/C(C)=C/CCC(=O)OC/C=C(\C)CCC=C(C)C`, the Potency entry was “inactive”.

On to `OCCOCC#CCOCCO`, for which the Potency result is “inactive”.

Turning to `CC1=Nc2ccc3ccccc3c2C1(C)C`, the Potency is 30.6 µM (active).

With `C=CC(=O)OCC1CC2CC1C1CCC(COC(=O)C=C)C21` (stereo not given), the Potency was 34.4 µM (active).

As to `CCCCCCCCCCCCCCN(CCO)CCO`, the Potency was 12.2 µM (active).

With `C[C@]1(Cn2ccnn2)[C@H](C(=O)O)N2C(=O)C[C@H]2S1(=O)=O`, the Potency result is “inactive”.

Take `CCOC(=O)c1ccc(O)c(O)c1`: the Potency entry is “inactive”.

As for `C=C(C)C(=O)OCCCCCCCCCCCCC`, the Potency result was “inactive”.

For the compound `CC/C=C1/OC(=O)c2ccccc21`, the Potency entry was “inactive”.

On to `CCC(OCCCOC)OC(C)=O` (stereo not given), for which the Potency result is “inactive”.

Take `O=[N+]([O-])c1cc(C2CCCCC2)c(O)c([N+](=O)[O-])c1`: the Potency is 8.61 µM (active).

For `O=C1Cc2ccccc2N1c1c(Cl)cccc1Cl`, the Potency was 9.69 µM (active).

`Oc1cccc(Nc2ccccc2)c1`: the Potency is 63.8 µM (active).

On to `CCN(CC)CCNC(=O)COc1ccc(OC)cc1`, for which the Potency result is “inactive”.

Consider `CC(C)Nc1cccnc1N1CCN(C(=O)c2cc3cc(NS(C)(=O)=O)ccc3[nH]2)CC1`, for which the Potency entry is “inactive”.

Regarding `CCC=CC#N`, the Potency was 47.1 µM (active).

As to `CS(=O)(=O)c1ccc(-c2cn3ccccc3n2)cc1`, the Potency is 2.66 µM (active).

As for `CCCCC(CC)COP(=O)(O)O` (stereo not given), the Potency result is “inactive”.

Take `CN1CCCC(n2nc(Cc3ccc(Cl)cc3)c3ccccc3c2=O)CC1` (stereo not given): the Potency is 5.31 µM (active).

As to `COc1cc(C(=O)NC2CCN(C)CC2)ccc1Nc1ncc2c(n1)N(C1CCCC1)CC(F)(F)C(=O)N2C`, the Potency is 19.9 µM (active).

For the compound `CCCCCCCCC(CCCCCC)C(=O)O` (stereo not given), the Potency result is “inactive”.

For the compound `CCC1CO1` (stereo not given), the Potency entry was “inactive”.

As to `COc1ncnc(NS(=O)(=O)c2ccc(N)cc2)c1OC`, the Potency result is “inactive”.
